# In PubChem BioAssay (Tox21):
# A number with no mark means an inactive call. Inconclusive results are not listed. Where a call stands in place of a potency, no number is given. The source made the active and inactive calls. Unless noted, calls come from the whole dose curve.
# What was measured:
# [1] = Nuclear factor erythroid 2-related factor 2/antioxidant responsive element (Nrf2/ARE) small molecule agonists: qHTS cell viability counter screen in human keratinocytes (AID 1919968; active = well fitted curve in the direction sought with a large enough effect in the repeat runs; an effect the other way counts as inactive or inconclusive; note: nearly all actives have a fitted effect of over 55% in size)
# Summary of the method: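 KeratinoSens HaCaT cells, 1,500/well, preincubated 5 h, then exposed to compounds in DMSO for 23 h at 37 C/5% CO2. Viability read as CellTiter-Fluor fluorescence after 1 h, in the same wells as the ARE-luciferase read.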
# [2] = Nuclear factor erythroid 2-related factor 2/antioxidant responsive element (Nrf2/ARE) small molecule agonists: luciferase reporter gene qHTS assay in human keratinocytes (AID 1919969); note: nearly all actives have a fitted effect of over 35% in size
# [3] = molecular target: Gonadotropin-releasing hormone receptor (Homo sapiens) (UniProt P30968); test: Human gonadotropin-releasing hormone receptor (GnRHR) small molecule agonists, calcium flux assay in GnRHR-HEK293 cells (AID 1920063); note: nearly all actives have a fitted effect of over 35% in size; note: potency is the fitted concentration of half-maximal effect
# Sequence of Gonadotropin-releasing hormone receptor (Homo sapiens) (P30968 whole entry, looked up): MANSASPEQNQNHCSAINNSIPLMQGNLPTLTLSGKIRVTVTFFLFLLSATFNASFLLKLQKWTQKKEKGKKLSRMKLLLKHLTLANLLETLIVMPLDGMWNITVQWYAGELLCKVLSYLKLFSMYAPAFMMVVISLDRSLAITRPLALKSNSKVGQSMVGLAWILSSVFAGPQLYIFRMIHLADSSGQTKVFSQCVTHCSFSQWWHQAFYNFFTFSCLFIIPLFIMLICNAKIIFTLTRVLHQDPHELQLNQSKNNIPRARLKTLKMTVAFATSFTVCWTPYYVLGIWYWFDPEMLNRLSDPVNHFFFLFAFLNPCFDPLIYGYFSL
# Summary of the method: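 HEK293 cells stably expressing human GnRHR were dye-loaded for 1 h at 37 C. Compound was added in agonist mode and fluorescence (Ex/Em 480/540) recorded kinetically for 3 min. Fifteen concentrations, triplicates.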
# [4] = molecular target: KiSS-1 receptor (Homo sapiens) (UniProt Q969F8); test: Human kisspeptin (KISS1R) small molecule agonists, calcium flux assay in KISS1R-HEK293 cells (AID 1920064; active = well fitted curve in the direction sought with a large enough effect in the repeat runs; an effect the other way counts as inactive or inconclusive)
# Sequence of KiSS-1 receptor (Homo sapiens) (Q969F8 whole entry, looked up): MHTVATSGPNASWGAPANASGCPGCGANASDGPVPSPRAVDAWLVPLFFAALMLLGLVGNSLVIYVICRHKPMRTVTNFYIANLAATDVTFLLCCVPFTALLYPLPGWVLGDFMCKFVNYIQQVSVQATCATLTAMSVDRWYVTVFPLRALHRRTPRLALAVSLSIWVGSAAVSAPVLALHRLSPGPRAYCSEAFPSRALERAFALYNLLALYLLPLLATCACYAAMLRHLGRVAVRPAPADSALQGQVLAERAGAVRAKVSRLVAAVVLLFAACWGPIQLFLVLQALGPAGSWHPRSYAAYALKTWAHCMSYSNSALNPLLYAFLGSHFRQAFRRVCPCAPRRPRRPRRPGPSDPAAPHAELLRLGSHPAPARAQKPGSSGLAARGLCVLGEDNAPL
# Summary of the method: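 HEK293 cells stably expressing human KISS1R were loaded with calcium dye for 1 h at 37 C, then given compound; fluorescence (Ex/Em 480/540) was read kinetically for 3 min. Fifteen concentrations, triplicate.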
# [5] = G protein-coupled receptor (GPCR) small molecule agonists, calcium flux assay: HEK293 wild type cell line counter screen (AID 1920065)
# Summary of the method: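 Wild-type HEK293 cells plated 18 h, loaded with calcium dye 1 h at 37 C, then compounds added in agonist mode (ATP as positive control). Kinetic fluorescence Ex/Em 480/540 recorded 3 min at 1 sec intervals; 15 concentrations, triplicate.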
# [6] = p53 small molecule agonists, cell-based qHTS assay with human liver microsomes (AID 1963577)
# Summary of the method: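 Compounds act here after metabolic activation: human liver microsomes and NADPH, both at 0.5 mg/mL final, were co-added to p53RE-bla cells. Incubation ran 16 h at 37 C, followed by LiveBLAzer detection.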
# [7] = p53 small molecule agonists, cell-based qHTS assay with rat liver microsomes (AID 1963578)
# Summary of the method: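 Read-out is beta-lactamase reporter fluorescence (LiveBLAzer, 2 h, room temperature, dark) in p53RE-bla cells treated 16 h at 37 C with compound, rat liver microsomes and NADPH, both 0.5 mg/mL final.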
# [8] = p53 small molecule agonists, cell-based qHTS assay with human liver microsomes: qHTS cell viability counter screen (AID 1963579); note: nearly all actives have a fitted effect of over 45% in size
# Summary of the method: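 Cells carrying the p53 response-element beta-lactamase reporter are treated for 16 h at 37 C with test compounds in the presence of human liver microsomes and NADPH (both 0.5 mg/mL final); ATP-based CellTiter-Glo luminescence then reports viability.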
# [9] = p53 small molecule agonists, cell-based qHTS assay with rat liver microsomes: qHTS cell viability counter screen (AID 1963580); note: nearly all actives have a fitted effect of over 45% in size
# Summary of the method: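 In HCT-116 cells carrying a p53 response element-bla reporter, compounds were metabolically activated in situ by rat liver microsomes with NADPH over 16 h. Cell ATP content then served as the cytotoxicity measure.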
# [10] = p53 small molecule agonists, cell-based qHTS assay: qHTS cell viability counter screen (AID 1963581); note: nearly all actives have a fitted effect of over 45% in size
# Summary of the method: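 p53RE-bla HCT-116 cells, compounds added 5 h after plating and incubated 16 h at 37 C. Cytotoxicity measured in the same wells as intracellular ATP by CellTiter-Glo luminescence after 30 min at room temperature.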
# [11] = p53 small molecule agonists, cell-based qHTS assay (AID 1963582; active = well fitted activation curve with a large enough effect in the signal ratio in the repeat runs, not every such curve was filed as active; the % refers to the signal ratio)
# Summary of the method: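 p53RE-bla reporter cells, compounds added in DMSO after 5 h plating, incubated 16 h at 37 C. Beta-lactamase read via 2 h room-temperature LiveBLAzer B/G FRET substrate, fluorescence intensity.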
# [12] = molecular target: 5-hydroxytryptamine receptor 2A (Homo sapiens) (UniProt P28223); test: 5-hydroxytryptamine receptor 2A (HTR2A) small molecule antagonists, cell-based qHTS assay (AID 1963586); note: nearly all actives have a fitted effect of over 45% in size
# Sequence of 5-hydroxytryptamine receptor 2A (Homo sapiens) (P28223 whole entry, looked up): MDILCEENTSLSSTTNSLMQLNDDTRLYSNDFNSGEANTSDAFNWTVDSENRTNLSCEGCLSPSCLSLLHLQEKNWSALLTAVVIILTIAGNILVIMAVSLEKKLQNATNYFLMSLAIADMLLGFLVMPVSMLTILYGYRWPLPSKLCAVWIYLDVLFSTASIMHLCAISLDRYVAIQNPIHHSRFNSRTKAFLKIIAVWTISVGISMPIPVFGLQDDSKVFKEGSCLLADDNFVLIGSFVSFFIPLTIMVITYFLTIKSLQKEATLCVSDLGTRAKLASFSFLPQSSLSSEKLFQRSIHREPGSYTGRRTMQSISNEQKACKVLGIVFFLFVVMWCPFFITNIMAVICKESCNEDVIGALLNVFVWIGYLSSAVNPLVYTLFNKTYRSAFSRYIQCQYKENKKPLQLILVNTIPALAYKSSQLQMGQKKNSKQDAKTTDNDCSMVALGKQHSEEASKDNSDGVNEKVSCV
# Summary of the method: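 Antagonist-mode intracellular calcium assay: DOI (4 nM) added after 5 min compound pre-incubation at room temperature to dye-loaded HTR2A-CHO cells. Fluorescence followed for 3 min, sampled every second.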
# [13] = molecular target: 5-hydroxytryptamine receptor 2A (Homo sapiens) (UniProt P28223); test: 5-hydroxytryptamine receptor 2A (HTR2A) small molecule agonists, cell-based qHTS assay (AID 1963587); note: nearly all actives have a fitted effect of over 30% in size
# Summary of the method: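 HTR2A-CHO cells, plated 18 h at 37 C/5% CO2, dye-loaded 1 h at 37 C; compounds in DMSO added by pin tool (agonist mode). Intracellular calcium flux read as kinetic fluorescence on FDSS over 2 min at 1 s intervals.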
# [14] = molecular target: Muscarinic acetylcholine receptor M1 (Homo sapiens) (UniProt P11229); test: Cholinergic receptor muscarinic 1 (CHRM1) small molecule antagonists, cell-based qHTS assay (AID 1963588); note: nearly all actives have a fitted effect of over 40% in size
# Sequence of Muscarinic acetylcholine receptor M1 (Homo sapiens) (P11229 whole entry, looked up): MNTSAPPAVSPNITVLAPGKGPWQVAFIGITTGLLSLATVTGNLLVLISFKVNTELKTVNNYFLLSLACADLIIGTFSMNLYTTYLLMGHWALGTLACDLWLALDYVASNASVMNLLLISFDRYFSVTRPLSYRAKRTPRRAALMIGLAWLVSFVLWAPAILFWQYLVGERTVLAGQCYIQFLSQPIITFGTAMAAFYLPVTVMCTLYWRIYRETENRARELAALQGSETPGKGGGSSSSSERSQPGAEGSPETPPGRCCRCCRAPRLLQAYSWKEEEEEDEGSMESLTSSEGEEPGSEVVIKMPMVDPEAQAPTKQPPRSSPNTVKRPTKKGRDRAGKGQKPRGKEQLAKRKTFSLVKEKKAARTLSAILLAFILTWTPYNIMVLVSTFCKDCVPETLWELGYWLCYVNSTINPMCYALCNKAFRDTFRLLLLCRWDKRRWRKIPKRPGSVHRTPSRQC
# Summary of the method: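 CHRM1-CHO calcium-flux assay, antagonist mode. Cells were seeded 18 h, dye-loaded 1 h at 37 C and given compound for 5 min at RT, then acetylcholine was added at 50nM. FDSS fluorescence was read 3 min; 15 concentrations, three runs.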
# [15] = molecular target: Muscarinic acetylcholine receptor M1 (Homo sapiens) (UniProt P11229); test: Cholinergic receptor muscarinic 1 (CHRM1) small molecule agonists, cell-based qHTS assay (AID 1963589); note: nearly all actives have a fitted effect of over 35% in size
# Summary of the method: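 CHO cells stably expressing human CHRM1 were loaded with calcium dye for 1 h at 37 C, then compound was added in agonist mode. Intracellular calcium fluorescence was followed kinetically at 1 s intervals. Fifteen concentrations were tested in three independent runs.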
# [16] = cAMP Responsive Elements (CRE) small molecule agonists, cell-based qHTS assay (AID 1963590)
# Summary of the method: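 CRE-bla HEK 293T cells, 2,000/well in DMEM with 10% dialyzed FBS and 25 mM HEPES, pre-incubated 18 h at 37 C, then exposed to compound 3 h at 37 C. Beta-lactamase reporter read with LiveBLAzer B/G FRET substrate after 2 h at room temperature.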
# [17] = cAMP Responsive Elements (CRE) small molecule antagonists, cell-based qHTS assay (AID 1963591; active = well fitted inhibition curve with a large enough effect in the signal ratio in the repeat runs, not every such curve was filed as active; the % refers to the signal ratio)
# Summary of the method: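 CRE-bla HEK293T cells plated 18 h, then given compound plus NKH477 at 0.25 uM final for 3 h at 37C. Beta-lactamase reporter read with LiveBLAzer B/G FRET substrate after 2 h at room temperature.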
# [18] = molecular target: Beta-2 adrenergic receptor (Homo sapiens) (UniProt P07550); test: Adrenergic beta2 receptor (ADRB2) small molecule antagonists, cell-based qHTS assay (AID 1963592); note: series mostly up to about 92 µM; nearly all actives have a fitted effect of over 50% in size
# Sequence of Beta-2 adrenergic receptor (Homo sapiens) (P07550 whole entry, looked up): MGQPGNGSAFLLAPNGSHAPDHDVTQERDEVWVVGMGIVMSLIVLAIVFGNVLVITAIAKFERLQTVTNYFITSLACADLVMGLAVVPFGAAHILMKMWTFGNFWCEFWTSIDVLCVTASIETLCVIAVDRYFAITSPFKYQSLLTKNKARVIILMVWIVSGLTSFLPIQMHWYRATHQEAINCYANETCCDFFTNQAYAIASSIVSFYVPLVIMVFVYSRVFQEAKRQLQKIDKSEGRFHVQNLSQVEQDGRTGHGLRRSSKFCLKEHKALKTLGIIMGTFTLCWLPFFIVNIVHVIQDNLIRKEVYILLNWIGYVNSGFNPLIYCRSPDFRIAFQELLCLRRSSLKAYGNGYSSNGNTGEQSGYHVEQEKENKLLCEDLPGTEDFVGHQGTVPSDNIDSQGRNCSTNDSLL
# Summary of the method: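 Cells (CHO, stable ADRB2 overexpression) incubated 18-20hr at 37C; compounds added from DMSO; agonist mix (1nM isoproterenol, 100uM IBMX, 25uM Ro-20-1724) added; 0.5hr RT; d2-cAMP and anti-cAMP-cryptate added; 1hr RT; 665/615 nm read.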
# [19] = molecular target: D(2) dopamine receptor (Homo sapiens) (UniProt P14416); test: Dopamine D2 receptor (DRD2) small molecule agonists, cell-based qHTS assay (AID 1963594); note: nearly all actives have a fitted effect of over 35% in size
# Sequence of D(2) dopamine receptor (Homo sapiens) (P14416 whole entry, looked up): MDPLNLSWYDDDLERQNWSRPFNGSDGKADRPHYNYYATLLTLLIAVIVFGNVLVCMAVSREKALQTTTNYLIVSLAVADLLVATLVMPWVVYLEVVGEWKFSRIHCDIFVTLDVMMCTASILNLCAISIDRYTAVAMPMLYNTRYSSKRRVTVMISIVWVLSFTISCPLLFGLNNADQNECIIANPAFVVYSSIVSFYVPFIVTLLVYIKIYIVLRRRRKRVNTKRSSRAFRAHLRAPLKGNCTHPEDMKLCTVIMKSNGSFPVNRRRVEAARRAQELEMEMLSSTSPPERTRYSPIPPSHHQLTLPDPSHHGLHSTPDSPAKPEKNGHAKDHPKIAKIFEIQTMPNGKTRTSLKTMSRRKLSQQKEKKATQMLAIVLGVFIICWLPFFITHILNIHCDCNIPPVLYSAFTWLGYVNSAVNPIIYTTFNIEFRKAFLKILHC
# Summary of the method: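 HEK293 cells stably expressing DRD2 were cultured 24 h at 37 C, then given Ro20-1724 (0.1 mM final) and compounds for 10 min at room temperature. NKH477 (200nM) was then added for 30 min. cAMP was read by HTRF.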
# [20] = molecular target: D(2) dopamine receptor (Homo sapiens) (UniProt P14416); test: Dopamine D2 receptor (DRD2) small molecule antagonists, cell-based qHTS assay (AID 1963595; active = well fitted inhibition curve with a large enough effect in the signal ratio in the repeat runs, with a control signal flat; the % refers to the signal ratio)
# Summary of the method: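 Human DRD2 antagonist qHTS measuring cAMP by HTRF. The cells are exposed to compound for 10 min, then to NKH477 (200 nM) and quinpirole (12 nM) for 30 min at RT, with Ro20-1724 (0.1 mM) present throughout.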
smiles,measurement,setting,value
COC(=O)C1CC(=O)C(C(=O)OC)CC1=O (centres undefined),"activity change, negative = cytotoxicity",[1],2.06% [at 8.39 µM]
same,"activity, positive = activation",[2],-3.71% [at 8.39 µM]
same,activity change,[3],"0.483% [at 5.22 µM, hits give high values]"
same,activation,[4],0.0459% [at 6.97 µM]
same,activation,[5],-0.0233% [at 5.23 µM]
same,activation,[6],-0.316% [at 5.99 µM]
same,activation,[7],-0.919% [at 5.99 µM]
same,"activity change, negative = cytotoxicity",[8],-6.82% [at 5.99 µM]
same,"activity change, negative = cytotoxicity",[9],-4.56% [at 5.99 µM]
same,"activity change, negative = cytotoxicity",[10],-4.07% [at 5.99 µM]
same,activation,[11],-3.72% [at 5.99 µM]
same,"activity, negative = inhibition",[12],1.92% [at 5.62 µM]
same,activation,[13],7.2% [at 7.02 µM]
same,"activity, negative = inhibition",[14],62.7% [at 5.58 µM]
same,activation,[15],0.037% [at 6.97 µM]
same,activation,[16],0.379% [at 8.39 µM]
same,"activity change, negative = inhibition",[17],-7.12% [at 8.39 µM]
same,"activity change, negative = inhibition",[18],3.63% [at 8.39 µM]
same,activation,[19],-0.218% [at 8.39 µM]
same,"activity change, negative = inhibition",[20],-0.133% [at 8.38 µM]
CCCc1ccc(O)c(OC)c1,Potency,[1],inactive
same,Potency,[2],inactive
same,Potency,[3],inactive
same,outcome,[4],inactive
same,outcome,[5],inactive
same,Potency,[6],inactive
same,Potency,[7],inactive
same,Potency,[8],inactive
same,Potency,[9],inactive
same,Potency,[10],inactive
same,Potency,[11],inactive
same,Potency,[12],inactive
same,Potency,[13],inactive
same,Potency,[14],inactive
same,Potency,[15],inactive
same,Potency,[16],inactive
same,Potency,[17],inactive
same,Potency,[18],inactive
same,Potency,[19],inactive
same,Potency,[20],inactive
CCCCC,Potency,[1],inactive
same,Potency,[2],inactive
same,Potency,[3],38.3 µM (active)
same,outcome,[4],inactive
same,outcome,[5],inactive
same,Potency,[6],inactive
same,Potency,[7],inactive
same,Potency,[8],inactive
same,Potency,[9],inactive
same,Potency,[10],inactive
same,Potency,[11],inactive
same,Potency,[12],inactive
same,Potency,[13],inactive
same,Potency,[14],inactive
same,Potency,[15],inactive
same,Potency,[16],inactive
same,Potency,[17],inactive
same,Potency,[18],inactive
same,Potency,[19],inactive
same,Potency,[20],inactive
OC1CCCc2ccccc21 (centres undefined),Potency,[1],inactive
same,Potency,[2],inactive
same,Potency,[3],inactive
same,outcome,[4],inactive
same,outcome,[5],inactive
same,Potency,[6],inactive
same,Potency,[7],inactive
same,Potency,[8],inactive
same,Potency,[9],inactive
same,Potency,[10],inactive
same,Potency,[11],inactive
same,Potency,[12],inactive
same,Potency,[13],inactive
same,Potency,[14],inactive
same,Potency,[15],inactive
same,Potency,[16],inactive
same,Potency,[17],inactive
same,Potency,[18],inactive
same,Potency,[19],inactive
same,Potency,[20],inactive
CCCCCCCC1CCCC1=O (centres undefined),Potency,[1],inactive
same,Potency,[2],inactive
same,Potency,[3],inactive
same,outcome,[4],inactive
same,outcome,[5],inactive
same,Potency,[6],inactive
same,Potency,[7],inactive
same,Potency,[8],inactive
same,Potency,[9],inactive
same,Potency,[10],inactive
same,Potency,[11],inactive
same,Potency,[12],inactive
same,Potency,[13],inactive
same,Potency,[14],inactive
same,Potency,[15],inactive
same,Potency,[16],inactive
same,Potency,[17],inactive
same,Potency,[18],inactive
same,Potency,[20],inactive
C=C(C)C(=O)OCCCCCCCCCCOC(=O)C(=C)C,Potency,[1],inactive
same,Potency,[2],inactive
same,Potency,[3],inactive
same,outcome,[4],inactive
same,outcome,[5],inactive
same,Potency,[6],inactive
same,Potency,[7],inactive
same,Potency,[8],inactive
same,Potency,[9],inactive
same,Potency,[10],inactive
same,Potency,[11],inactive
same,Potency,[12],inactive
same,Potency,[13],inactive
same,Potency,[14],inactive
same,Potency,[15],inactive
same,Potency,[16],inactive
same,Potency,[17],inactive
same,Potency,[18],inactive
same,Potency,[19],inactive
same,Potency,[20],inactive
